Assay outcomes deposited in PubChem by National Center for Advancing Translational Sciences (NCATS).
Shown are actives, neighbours in structure and some others; about 2.4% of the full set was active somewhere.
D2 antagonist = HTS Assay for Allosteric Antagonists of the Human D2 Dopamine Receptor: Primary Screen for Antagonists; D(2) dopamine receptor (Homo sapiens), P14416; HEK293 TREx D2 cells, calcium flux, dopamine EC80; inhibition, % at 10 µM; actives 2% (n = 340,000); AID 485344, 2010; in the data active = inhibition above about 30%; inactive = below that, where a call was filed
Target sequence (P14416 whole entry, looked up): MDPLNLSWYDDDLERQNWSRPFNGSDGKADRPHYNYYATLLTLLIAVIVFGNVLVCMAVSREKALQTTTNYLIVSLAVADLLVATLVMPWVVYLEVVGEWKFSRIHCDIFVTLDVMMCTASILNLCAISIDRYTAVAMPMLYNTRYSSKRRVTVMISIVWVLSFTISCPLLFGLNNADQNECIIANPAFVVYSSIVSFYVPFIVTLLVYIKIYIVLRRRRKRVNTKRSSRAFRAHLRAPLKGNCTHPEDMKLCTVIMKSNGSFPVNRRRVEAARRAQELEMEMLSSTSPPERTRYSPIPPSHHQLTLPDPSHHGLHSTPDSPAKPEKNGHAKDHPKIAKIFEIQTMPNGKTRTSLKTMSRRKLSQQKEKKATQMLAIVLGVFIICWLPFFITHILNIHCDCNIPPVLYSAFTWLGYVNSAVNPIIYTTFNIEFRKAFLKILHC
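Compounds are added to dye-loaded, induced HEK293 T-REx cells coupled to calcium release via D2; after a 3 min kinetic read an EC80 dopamine stimulus is given and fluorescence is recorded for 3 more min.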
D2 ag-1 = HTS Assay for Allosteric Agonists of the Human D2 Dopamine Receptor: Primary Screen for Agonists. HEK293 T-REx D2 cells, calcium flux agonist mode. actives 0.53% (n = 340,000). D(2) dopamine receptor (Homo sapiens), P14416. activation, % at 2 µM. AID 485358, 2010;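 active = activation over 3 SD above normal in the single-dose calcium agonist read, cut at about 30% in these data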
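In this primary screen, compounds producing a positive calcium signal within 180 s of addition to tetracycline-induced, force-coupled HEK293 Trex D2 cells are flagged; cells are dye-loaded with a no-wash calcium kit beforehand.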
D2 ag-2 = Beta-Arrestin HTS for Positive Allosteric Modulators of the Human D2 Dopamine Receptor: Agonists. D(2) dopamine receptor (Homo sapiens), P14416. DiscoveRx PathHunter D2 beta-arrestin, luminescence, 90 min; 100% = 57 uM dopamine signal. activation, % (concentration not given with the values). actives 0.084% (n = 360,000). AID 624465, 2012; in the data active = activation above about 40%; inconclusive = between about 15% and that limit
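Agonist mode: compounds alone added to overnight-plated D2 PathHunter cells for 90 min at 37 C, with 57 uM final dopamine (EC100) defining full response. Beta-arrestin recruitment detected by chemiluminescent reagent, read after 1 h at ambient temperature.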
D2 PAM-1 = Beta-Arrestin HTS for Positive Allosteric Modulators of the Human D2 Dopamine Receptor: Potentiators | potentiation, % (concentration not given with the values) | DiscoveRx D2 beta-arrestin cells, luminescence, 90 min; 100% = 57 uM dopamine signal | actives 0.23% (n = 360,000); in the data active = potentiation above about 50%; inconclusive = mostly about 30% to 49%
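PathHunter beta-arrestin assay in DiscoveRx D2 cells. Compounds were added with an EC20 of dopamine (50 nM final) for 90 min at 37 deg C. Luminescence was read 1 h after detection reagent, with 57 uM dopamine as the EC100 control.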
D2 PAM-2 = HTS Assay for Positive Allosteric Modulators of the Human D2 Dopamine Receptor: Primary Screen for Potentiators; HEK293 T-REx D2, calcium flux, EC20 dopamine potentiation; potentiation, % at 10 µM; actives 0.34% (n = 340,000);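 active = potentiation over 3 SD above the plate norm, cut at about 30% in these data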
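Tetracycline-induced Hek293 Trex D2 cells, force-coupled to calcium, loaded with no-wash calcium dye. Compound added with 180 s kinetic read for agonism, then EC20 dopamine and a further 180 s read for potentiation.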
A number is an active result; n = inactive; u = inconclusive; x = no result given; ! = not confirmed by another sample.

SMILES	D2 antagonist	D2 ag-1	D2 ag-2	D2 PAM-1	D2 PAM-2
Cc1ccc(Oc2ncc(CN3CCOCC3)s2)cc1	n	n	n	n	n
Cc1ccc(NC(=O)CSc2nc3ccccc3nc2Cc2ccccc2F)cc1F	x	n	x	x	n
COc1cc(C(=O)NC23CC4CC(CC(C4)C2)C3)cc(OC)c1OC	n	n	n	n	n
c1ccc(C2=NN(c3ccccc3)CC2)cc1	n	n	n	n	n
O=C(CN1CCN(c2ccccc2F)CC1)c1c[nH]c2ccccc12	n	n	n	n	n
COc1ccc(C(=O)c2ccc(OC)c3cccc(O)c23)cc1OC	n	n	n	73	n
COc1cc(OC)cc(N2C(=O)N(Cc3ccc(C(C)(C)C)cc3)c3ccccc3S2(=O)=O)c1	x	n	x	x	n
CSCCC(NC(=O)c1ccco1)C(=O)OC(C)C(=O)NC(=O)NC1CCCCC1 (stereo not drawn)	49	n	n	n	x
CC(C)CCNC(=O)Cc1ccccc1[N+](=O)[O-]	n	n	n	n	33
CC(=O)N1CCCc2cc(S(=O)(=O)N3CCC(C(=O)Nc4ccc(C)cc4Cl)CC3)ccc21	x	n	x	x	n
O=C1CCN(Cc2ccccc2)CCN1[C@H](COc1ccccc1)Cc1ccccc1	n	n	n	n	n
COc1ccccc1N(CC(O)Cn1ccnc1C)S(=O)(=O)c1ccccc1 (stereo not drawn)	34	n	n	n	n
Cc1onc(-c2ccccc2Cl)c1C(=O)NCCCN1CCOCC1	n	n	n	n	n
O=C(c1cc(F)ccc1F)C1CCCN(C(=O)CCN2CCCCO2)C1 (stereo not drawn)	32	n	n	n	n
CCOC(=O)c1ccc(NC(=O)CC2C(=O)N(c3ccc(F)cc3)C(=O)N2Cc2cccnc2)cc1 (stereo not drawn)	x	n	x	x	n
CCCn1ccc2c(OCC(=O)NCc3ccccc3Cl)cccc2c1=O	x	n	x	x	n
Cc1ccc(S(=O)(=O)C2(C(=O)NC3CCCCC3C)CC2)cc1 (stereo not drawn)	n	n	n	n	n
CC(C)(CN1CCN(Cc2ccccc2)CC1)NS(=O)(=O)c1ccc(Cl)cc1	44	n	n	n	n
C/C(=N\NC(=O)C1(C)CC1(Br)Br)c1cccc(NC(=O)C2CCC2)c1 (stereo not drawn)	30.2	n	n	n	n
O=C(O)c1ccc(N/N=C/c2ccnc3ccccc23)cc1	40	n	n	n	n
CC(OC(=O)c1cccnc1SCc1cc(=O)n2ccccc2n1)c1ccccn1 (stereo not drawn)	n	n	n	n	30
Cc1cc(=O)n2nc(N3CCC(C(=O)Nc4c(C)cccc4C)CC3)sc2n1	x	n	x	x	n
O=c1[nH]c(SCc2cccc(Cl)c2)nc2c1CCC2	x	n	x	x	n
CC1CCN(S(=O)(=O)c2cccc(C(=O)NCC3CCCO3)c2)CC1 (stereo not drawn)	n	n	n	n	n
CCOC(=O)Cn1c(=O)n(C2CCCCC2)c2nc(-c3ccc(C(C)C)cc3)nc(C(N)=O)c21	x	n	x	x	n
SMILES	D2 antagonist	D2 ag-1	D2 ag-2	D2 PAM-1	D2 PAM-2
COc1ccccc1-c1noc(CSc2nnc(Cc3ccccc3)n2-c2ccc(C)c(C)c2)n1	x	n	x	x	n
O=C(CCN1CCOCC1)N/N=C/c1cc(Br)cc(Br)c1O	36	n	n	n	n
Brc1ccccc1OCCNCc1ccccc1	94.0	n	n	n	n
CCCCn1c(=O)[nH]c2nc3cc(N)ccc3nc2c1=O	n	61	n	n	n
COc1cccc(CNCCSc2nnnn2-c2ccccc2)c1OC	x	n	x	x	n
CC(C)(C)OC(=O)N1CCC(CC2CC(c3cccc(Br)c3)=NO2)(C(=O)NCC2CCCCC2)CC1 (stereo not drawn)	n	n	n	n	n
Cc1cccc(N2CCN(C(=O)Cn3c(=O)c4cccn4c4ccc(F)cc43)CC2C)c1 (stereo not drawn)	x	n	x	x	n
CN1CCN(C2=CC3=CC(=C(C#N)C#N)CCC3CC2)CC1 (stereo not drawn)	48.7	173.2	n	n	n
CCC(c1ccc(O)c(O)c1)C(CC)c1ccc(O)c(O)c1 (stereo not drawn)	x	x	59	n	x
Cc1cc(NC(=O)c2ccccc2F)nc2c1c(=O)oc1ccccc12	n	n	n	n	41.6
O=C(Nc1cccc(C(F)(F)F)c1)C1CCN(S(=O)(=O)c2ccc(N3CCCC3=O)cc2)CC1	64.4	n	n	n	n
CC1CCCCC1NC(=O)CSc1nc2ccccc2[nH]1 (stereo not drawn)	n	n	n	n	37
O=C(NCc1ccc(F)cc1)c1cc2ccccc2o1	n	n	n	n	52
Oc1ccc(N=Cc2ccc(O)c(O)c2)cc1	n	n	u	83	n
COc1cc(C(=O)Nc2ccc(Cl)c([N+](=O)[O-])c2)cc(OC)c1OC	37	n	n	n	n
Nc1ccc(C#Cc2ccc3c(=O)c4ccccc4oc3c2)cc1	41	n	n	n	n
NC(=O)C1CCN(S(=O)(=O)c2cc3c4c(c2)CCN4C(=O)CC3)CC1	30.3	n	n	n	n
c1ccc2oc(CCc3nc4ccccc4o3)nc2c1	x	x	n	n	n
Cc1ccc(C2C3=C(CC(C)(C)CC3=O)Nc3n[nH]c(C)c32)cc1 (stereo not drawn)	n	n	n	n	n
O=C(CCNC(=O)N1CC(=O)Nc2ccccc21)NCc1ccc(F)cc1	52	n	n	n	n
Cc1ccccc1OCC(O)CN1CCN(CC(O)COc2ccccc2C)CC1 (stereo not drawn)	62	n	n	n	n
Cc1cc(C)n(-c2nc(C)c(C)c(=O)n2CC(=O)Nc2ccc(Cl)c(Cl)c2)n1	x	n	x	x	n
Cc1cc(NC(=O)CCC(=O)N(Cc2ccco2)C2(C(=O)NC3CCCC3)CCC(C)CC2)no1 (stereo not drawn)	n	n	n	n	n
Cn1c(CN2CCCCC2)nc2cc(NC(=O)c3ccc(Cl)cc3)ccc21	31	33!	n	n	n
CCCSc1ncc(Cl)c(C(=O)Nc2sc3c(c2C(=O)NCC)CCCC3)n1	x	n	x	x	n
C=CCN(C(=O)CNC(=O)c1ccco1)C(C(=O)NC1CCCCC1)c1ccccc1F (stereo not drawn)	n	n	n	n	38
O=C(CSc1nnnn1Cc1ccccc1)NCCc1ccccc1	32	n	n	n	n
CCOc1ccc2noc3c2c1C(=O)c1ccccc1-3	x	x	n	n	x
